# Results as given in PubChem BioAssay.
# Calls of active or inactive are those of the source. Unless noted, how the calls were made is not given here.
# Columns and labels:
# [1] = compounds binding Alexa647 anti-His antibody – biochemical, small-molecule microarray, 635 nm fluorescence, artefact control for SMM control protein annotation, primary screen (AID 1128); settings: higher = more signal;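 further: score merges feature fluorescence with signal-to-noise for each printed compound spot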
# [2] = tested on: Human papillomavirus type 1a E7 protein (residues 1-88); test: HPV1a E7 small-molecule binders, primary screen, biochemical, small-molecule microarray, residues 1-88, 635 nm (AID 1129); settings: small-molecule microarray binding, fluorescence 635 nm; higher = more signal
# [3] = molecular target: Focal adhesion kinase 1 (Homo sapiens) (UniProt Q05397); test: PTK2 protein binding on printed compound slides – biochemical, small-molecule microarray, 635/667 nm fluorescence, BSA, DTT, primary screen (AID 1130); settings: 635 nm fluorescence, higher = more signal;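 further: composite of spot emission at 667 nm and signal to noise over triplicate slides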
# Focal adhesion kinase 1 (Homo sapiens), sequence (Q05397 whole entry, looked up): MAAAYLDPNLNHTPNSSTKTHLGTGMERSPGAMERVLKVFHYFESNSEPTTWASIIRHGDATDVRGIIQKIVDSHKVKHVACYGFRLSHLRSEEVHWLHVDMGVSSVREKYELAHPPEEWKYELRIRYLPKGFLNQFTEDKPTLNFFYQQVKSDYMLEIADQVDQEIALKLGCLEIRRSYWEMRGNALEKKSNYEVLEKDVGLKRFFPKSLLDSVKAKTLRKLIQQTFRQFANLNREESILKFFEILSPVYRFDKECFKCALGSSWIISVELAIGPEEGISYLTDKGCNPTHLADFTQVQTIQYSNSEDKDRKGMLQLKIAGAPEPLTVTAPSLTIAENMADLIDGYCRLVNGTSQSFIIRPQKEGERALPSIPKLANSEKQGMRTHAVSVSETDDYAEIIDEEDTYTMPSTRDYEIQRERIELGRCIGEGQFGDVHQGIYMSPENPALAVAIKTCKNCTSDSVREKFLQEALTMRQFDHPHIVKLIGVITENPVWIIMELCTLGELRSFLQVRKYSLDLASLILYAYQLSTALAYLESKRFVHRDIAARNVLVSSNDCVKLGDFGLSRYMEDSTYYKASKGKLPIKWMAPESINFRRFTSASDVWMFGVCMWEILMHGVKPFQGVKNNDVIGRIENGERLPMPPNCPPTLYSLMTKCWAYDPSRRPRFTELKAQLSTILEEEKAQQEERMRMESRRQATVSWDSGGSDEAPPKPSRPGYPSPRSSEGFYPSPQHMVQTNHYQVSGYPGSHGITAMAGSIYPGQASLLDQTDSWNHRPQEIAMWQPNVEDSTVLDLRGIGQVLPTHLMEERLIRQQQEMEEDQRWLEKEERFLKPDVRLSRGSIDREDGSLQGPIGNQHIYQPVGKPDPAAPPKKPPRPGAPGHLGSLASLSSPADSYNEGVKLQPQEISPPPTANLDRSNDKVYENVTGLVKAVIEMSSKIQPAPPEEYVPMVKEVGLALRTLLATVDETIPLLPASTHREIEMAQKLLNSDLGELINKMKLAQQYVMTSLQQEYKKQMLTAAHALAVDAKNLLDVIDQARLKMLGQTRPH
# [4] = tested on: Fibrinogen (Alexa647-labelled); test: Alexa647-fibrinogen binding to printed small molecules – biochemical, small-molecule microarray, 635/667 nm fluorescence, artefact control for SMM control-protein annotation, profiling panel (AID 1131); settings: fibrinogen-A647 binding fluorescence, higher = more signal;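 further: z-score merges 667 nm fluorescence with per-spot signal-to-noise over triplicate slides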
# [5] = molecular target: Follistatin (Homo sapiens) (UniProt P19883); test: FST protein binding to printed compounds – biochemical, small-molecule microarray, 635/667 nm fluorescence, primary screen (AID 1132); settings: 635 nm fluorescence, higher = more signal
# Follistatin (Homo sapiens), sequence (P19883 whole entry, looked up): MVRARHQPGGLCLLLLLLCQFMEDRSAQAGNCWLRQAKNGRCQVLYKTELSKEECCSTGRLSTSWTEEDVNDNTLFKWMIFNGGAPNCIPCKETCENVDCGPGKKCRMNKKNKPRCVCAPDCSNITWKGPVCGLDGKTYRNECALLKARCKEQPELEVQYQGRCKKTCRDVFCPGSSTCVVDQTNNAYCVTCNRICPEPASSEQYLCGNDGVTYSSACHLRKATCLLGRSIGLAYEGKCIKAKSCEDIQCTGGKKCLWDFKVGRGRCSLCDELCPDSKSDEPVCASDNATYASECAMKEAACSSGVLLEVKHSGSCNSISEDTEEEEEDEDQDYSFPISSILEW
# [6] = molecular target: Fibroblast growth factor 2 (Homo sapiens) (UniProt P09038); test: basic fibroblast growth factor binding to printed compounds – biochemical, small-molecule microarray, 635/667 nm fluorescence, primary screen (AID 1133); settings: FGF2, fluorescence 635/667, higher = more signal
# Fibroblast growth factor 2 (Homo sapiens), sequence (P09038 whole entry, looked up): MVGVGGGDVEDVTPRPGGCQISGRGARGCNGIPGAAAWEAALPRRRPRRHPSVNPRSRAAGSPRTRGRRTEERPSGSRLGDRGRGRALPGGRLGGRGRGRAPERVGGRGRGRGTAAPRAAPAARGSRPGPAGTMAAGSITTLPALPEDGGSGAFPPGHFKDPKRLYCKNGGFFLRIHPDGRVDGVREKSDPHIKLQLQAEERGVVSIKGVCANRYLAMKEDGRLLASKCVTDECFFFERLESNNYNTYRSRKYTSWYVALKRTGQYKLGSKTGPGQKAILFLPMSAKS
# [7] = JC-1 mitochondrial potential readout, lung cancer cells – cell-based, A549, JC-1 fluorescence, basal, 24 h, 100 nL, profiling panel (AID 1138); settings: higher = more signal;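 further: A549 lung adenocarcinoma cells under basal conditions with no added stimulus; test concentration not given here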
# Lefty1 = Lefty1 protein binding to printed compounds – biochemical, small-molecule microarray, 635/667 nm fluorescence, primary screen (AID 1139); settings: fluorescence 635/667, higher = more signal
# [8] = tested on: wheat germ agglutinin (Triticum aestivum), Alexa647-labelled; test: Alexa647-WGA lectin binding to printed small molecules – biochemical, small-molecule microarray, 635/667 nm fluorescence, artefact control for SMM control-protein annotation, profiling panel (AID 1140); settings: WGA-A647 binding, 635 nm fluorescence, higher = more signal;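 further: score merges 667 nm feature emission with signal to noise over triplicate slides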
# [9] = molecular target: Luciferin 4-monooxygenase (Photinus pyralis) (UniProt P08659); test: inhibition of purified Photinus pyralis luciferase – biochemical, luminescence, purified enzyme, 2006 set, primary screen (AID 1141); settings: purified firefly luciferase, SteadyGlo luminescence, 30 min; higher = more signal, called active from +8 up or from −8 down;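 further: cell-free assay with purified firefly luciferase at 100 ng per well in PBS; test concentration not given here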
# Luciferin 4-monooxygenase (Photinus pyralis), sequence (P08659 whole entry, looked up): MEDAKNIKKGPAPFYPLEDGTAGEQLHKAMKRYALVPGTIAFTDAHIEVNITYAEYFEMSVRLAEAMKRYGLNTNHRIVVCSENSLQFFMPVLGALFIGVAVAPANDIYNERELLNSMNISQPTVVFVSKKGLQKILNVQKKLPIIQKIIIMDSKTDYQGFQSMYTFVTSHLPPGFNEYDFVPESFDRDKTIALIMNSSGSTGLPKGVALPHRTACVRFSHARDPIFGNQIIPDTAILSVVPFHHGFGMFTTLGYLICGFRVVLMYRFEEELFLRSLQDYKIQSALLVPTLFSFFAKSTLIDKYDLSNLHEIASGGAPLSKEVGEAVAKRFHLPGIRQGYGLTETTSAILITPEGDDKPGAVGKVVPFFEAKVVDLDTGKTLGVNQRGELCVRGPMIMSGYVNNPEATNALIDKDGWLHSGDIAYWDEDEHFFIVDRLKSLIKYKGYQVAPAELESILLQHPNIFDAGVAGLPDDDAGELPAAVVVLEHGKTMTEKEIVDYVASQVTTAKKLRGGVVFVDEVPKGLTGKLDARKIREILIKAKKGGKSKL
# [10] = tested on: Wnt5a (protein binding on small-molecule microarray); test: small molecules binding Wnt5a protein – biophysical, small-molecule microarray, 635/667 nm fluorescence, primary screen (AID 1142); settings: 635 nm fluorescence, higher = more signal;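 further: fluorescence read at 667 nm with signal to noise per printed feature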
# [11] = ATP-based viability of Huh7 replicon cells – cell-based, CellTiter-Glo luminescence, basal, 48 h, cytotoxicity control for HCV replication inhibitor project, primary screen (AID 1143); settings: higher = more signal, called active from +8 up or from −8 down;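 further: Huh7 hepatoma cells carrying a hepatitis C replication reporter with no stimulus; test concentration not given here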
# [12] = Pseudomonas biofilm growth suppression – PAO1 strain, BacTiter-Glo luminescence, LB-PBS, primary screen (AID 1144); settings: P. aeruginosa PAO1 biofilm, 12 h, higher = more signal
# [13] = basal CRE-LacZ reporter activity in PC12 – cell-based, unstimulated, primary screen (AID 1145); settings: no forskolin, luminescence, 4.5 h, higher = more signal, called active from +8 up or from −8 down
# [14] = forskolin-driven CRE-LacZ activity in PC12 – cell-based, CRE-LacZ reporter, forskolin-stimulated, primary screen (AID 1146); settings: luminescence, 4.5 h, higher = more signal, called active from +8 up or from −8 down;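 further: PC12 cells with 6xCRE LacZ reporter stimulated by forskolin 10 µM; beta-galactosidase reporter signal reflecting CREB driven transcription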
# [15] = molecular target: Streptavidin (Streptomyces avidinii) (UniProt P22629); test: compounds binding control protein streptavidin – biophysical, small-molecule microarray, 635/667 nm fluorescence, artefact control for SMM compound annotation, primary screen (AID 1147); settings: higher = more signal;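 further: signal reflects streptavidin binding to arrayed compounds as a control protein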
# Streptavidin (Streptomyces avidinii), sequence (P22629 whole entry, looked up): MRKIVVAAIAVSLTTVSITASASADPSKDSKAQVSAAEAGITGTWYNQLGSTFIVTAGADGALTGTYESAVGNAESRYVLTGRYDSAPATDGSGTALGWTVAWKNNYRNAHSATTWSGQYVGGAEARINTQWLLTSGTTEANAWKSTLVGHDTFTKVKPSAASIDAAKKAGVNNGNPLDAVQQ
# [16] = probe aInhba binding on compound microarray – biochemical, small-molecule microarray, 635/667 nm fluorescence, primary screen (AID 1148); settings: higher = more signal;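 further: score merges 667nm spot fluorescence with signal-to-noise for antibody binding to printed compounds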
# Torsin-1A (Homo sapiens) [17] = molecular target: Torsin-1A (Homo sapiens) (UniProt O14656); test: TOR1A wild-type binding on microarray – cell lysate, small-molecule microarray, lysate, 635/667 nm, primary screen (AID 1149); settings: COS7 hTOR1A-WT lysate, 635 nm fluorescence, higher = more signal
# Torsin-1A (Homo sapiens), sequence (O14656 whole entry, looked up): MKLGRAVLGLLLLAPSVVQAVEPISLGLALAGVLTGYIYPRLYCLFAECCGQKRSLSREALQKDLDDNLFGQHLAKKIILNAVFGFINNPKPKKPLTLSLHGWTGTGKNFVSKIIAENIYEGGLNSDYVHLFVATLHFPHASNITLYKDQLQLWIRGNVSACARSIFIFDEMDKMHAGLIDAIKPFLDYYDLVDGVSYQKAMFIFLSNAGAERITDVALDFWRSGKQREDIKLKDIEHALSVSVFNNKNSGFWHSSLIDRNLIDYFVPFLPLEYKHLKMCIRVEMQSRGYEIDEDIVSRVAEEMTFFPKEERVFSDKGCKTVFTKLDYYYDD
# Torsin-1A (Homo sapiens) [18] = molecular target: Torsin-1A (Homo sapiens) (UniProt O14656); test: torsin A mutant lysate binding on microarrays – cell lysate, small-molecule microarray, COS7 lysate, 635/667 nm fluorescence, primary screen (AID 1150); settings: COS7 hTOR1A mutant lysate, 635 nm fluorescence, higher = more signal;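 further: score pools 667 nm emission and signal to noise measuring lysate protein binding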
# [19] = tested on: Sonic hedgehog protein (Shh); test: Sonic hedgehog microarray binding compounds – biochemical, small-molecule microarray, 635/667 nm fluorescence, primary screen (AID 1151); settings: 635 nm fluorescence, higher = more signal;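 further: Shh protein binding to compounds spotted on small-molecule microarray slides; score combines spot fluorescence intensity with signal-to-noise across triplicate slides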
Structure (SMILES),composite z-score [1],composite z-score [2],composite z-score [3],composite z-score [4],composite z-score [5],composite z-score [6],z-score [7],composite z-score (Lefty1),composite z-score [8],z-score [9],composite z-score [10],z-score [11],z-score [12],z-score [13],z-score [14],composite z-score [15],composite z-score [16],composite z-score (Torsin-1A (Homo sapiens) [17]),composite z-score (Torsin-1A (Homo sapiens) [18]),composite z-score [19]
C=C(COC)/C(=C/C[C@@H](OC(C)=O)c1ccc(CO)o1)c1cnc2ccccc2c1,0.562,1.14,-0.23,0.962,1.44,1.57,-0.482,1.46,1.04,-3.82 (inactive),0.387,-0.0797 (inactive),-1.14 (inactive),0.159 (inactive),-1.6 (inactive),1.3,0.147,0.797,0.73,2.1
COc1ccc(C(O)C2C=CC3C(=O)N(C)C(=O)C3N2N2CCCCC2)c2ccccc12 (stereo not given),1.4,1.26,0.921,1,0.829,-0.372,-0.364,0.174,1.27,-0.129 (inactive),0.533,0.221 (inactive),0.28 (inactive),1.39 (inactive),0.426 (inactive),1.25,0.111,0.466,0.66,-0.474
C=C(CCCC)C(=O)CC[C@@H](OC(=O)c1cccnc1)c1ccc(CO)o1,1.18,1,-0.338,0.947,1.25,1.47,-0.627,1.36,0.828,-2.32 (inactive),0.314,-0.0785 (inactive),-0.0897 (inactive),2.41 (inactive),0.783 (inactive),1.05,-0.0774,0.984,1.74,2.04
C=CCOC(=O)[C@H]1[C@@H]2C(=O)O[C@@H](c3ccccc3)[C@@H](c3ccccc3)N2[C@@H](c2ccc(OCCOC(=O)[C@@H]3C[C@@H]4C(=O)N5CCC[C@H]5C(=O)N4[C@@H]3c3cccc(OCCO)c3)cc2)[C@]12C(=O)Nc1ccccc12,2.53,1.19,0.701,0.686,1.3,1.51,-1.5,1.14,0.847,-0.187 (inactive),0.537,0.0308 (inactive),-0.0247 (inactive),-0.675 (inactive),0.0527 (inactive),-0.274,0.325,0.459,0.767,1.56
COc1ccc(NN2C(C(O)c3ccc([N+](=O)[O-])cc3)C=CC3C(=O)N(C4CCCCC4)C(=O)C32)cc1 (stereo not given),0.525,0.918,0.201,0.93,0.737,-0.532,0.732,0.0274,1.13,0.939 (inactive),-0.0777,-0.416 (inactive),-1.05 (inactive),-0.667 (inactive),-0.441 (inactive),1.99,0.199,-0.233,0.382,-0.49
[N-]=[N+]=NCc1ccccc1C[C@]1(C(=O)O)N=C(c2ccc(OCCCO)cc2)O[C@H]1c1ccccc1N=[N+]=[N-],0.906,1.19,0.532,0.985,1.1,0.582,-1.17,0.354,1.2,-13.8 (active),0.92,-2.37 (inactive),-2.08 (inactive),0.218 (inactive),0.987 (inactive),0.954,0.199,2.01,1.39,0.237
O=C(C1N=C(c2ccc(OCCCO)cc2)N(c2ccccc2)O1)N1CCOCC1 (stereo not given),0.548,1.2,0.497,0.966,1.22,0.667,0.211,0.842,0.388,-12 (active),0.427,-3.19 (inactive),-0.59 (inactive),0.185 (inactive),-0.472 (inactive),0.637,0.0947,0.652,0.219,0.476
CN1C2C=C(CCCO)C(C3C(=O)N(C(N)=O)C(=O)C32)C1c1ccc(CN2CCCC2)cc1 (stereo not given),0.161,-0.697,-0.311,-0.929,-0.0168,0.0692,-0.637,-0.484,-0.0816,0.73 (inactive),0.269,1.23 (inactive),-0.938 (inactive),-0.83 (inactive),1.31 (inactive),-0.411,-0.299,-0.14,-0.266,-0.138
COC(=O)[C@@]1(Cc2ccc(OC)cc2)[C@H]2c3cc(C(=O)N(C)C)n(Cc4cccc5ccccc45)c3C[C@H]2CN1C(=O)c1ccccc1,1.54,1.26,0.306,1.02,0.202,-0.225,-0.78,0.566,1.03,0.629 (inactive),1.44,-4.45 (inactive),-0.0601 (inactive),0.0075 (inactive),0.458 (inactive),0.697,0.943,0.817,1.14,0.659
C[N+](C)(C)CCCC[C@@H]1NC(=O)[C@@H]2C[C@H](C(=O)NCCCCCN)[C@H](c3cccc(OCCO)c3)N2C1=O,0.758,0.935,0.103,0.978,0.597,0.175,0.809,0.161,1.07,-1.25 (inactive),-0.0878,0.288 (inactive),-0.165 (inactive),0.7 (inactive),0.508 (inactive),1.19,-0.117,0.345,-0.149,-0.125
